# Laboratory results: paper PMC11062922 (Nature Chemical Biology, 2023)
# Like-named read-outs stand apart in the source and are kept apart here.
# What was measured:
# AAK1 = system: AAK1; parameters: species or system human, MV4-11 + K-562 + COLO205 + SK-N-BE2 + OVCAR-8; details: read-out: apparent Kd, n = 1
# BMP2K = system: BMP2K; parameters: species or system human, MV4-11 + K-562 + COLO205 + SK-N-BE2 + OVCAR-8; details: read-out: apparent Kd, n = 1
# CLK1 = system: CLK1; parameters: species or system human, MV4-11 + K-562 + COLO205 + SK-N-BE2 + OVCAR-8; details: read-out: apparent Kd, n = 1
# CLK4 = system: CLK4; parameters: species or system human, MV4-11 + K-562 + COLO205 + SK-N-BE2 + OVCAR-8; details: read-out: apparent Kd, n = 1
# Q6ZSR9 = Q6ZSR9 (human, UniProt Q6ZSR9); parameters: species or system MV4-11 + K-562 + COLO205 + SK-N-BE2 + OVCAR-8; details: read-out: apparent Kd, n = 1
# CSNK2A1;CSNK2A3 = system: CSNK2A1;CSNK2A3; parameters: species or system human, MV4-11 + K-562 + COLO205 + SK-N-BE2 + OVCAR-8; details: read-out: apparent Kd, n = 1
# CSNK2A2 = system: CSNK2A2; parameters: species or system human, MV4-11 + K-562 + COLO205 + SK-N-BE2 + OVCAR-8; details: read-out: apparent Kd, n = 1
# NUAK1 = system: NUAK1; parameters: species or system human, MV4-11 + K-562 + COLO205 + SK-N-BE2 + OVCAR-8; details: read-out: apparent Kd; compound concentrations:100 nM and 1000 nM (sheet 'Samples'); n = 1
# FLT4 = system: FLT4; parameters: species or system human, MV4-11 + K-562 + COLO205 + SK-N-BE2 + OVCAR-8; details: read-out: apparent Kd, compound concentrations: 100 nM and 1000 nM (sheet 'Samples'), n = 1
# GAK = system: GAK; parameters: species or system human, MV4-11 + K-562 + COLO205 + SK-N-BE2 + OVCAR-8; details: read-out: apparent Kd, n = 1
# GSK3A = system: GSK3A; parameters: species or system human, MV4-11 + K-562 + COLO205 + SK-N-BE2 + OVCAR-8; details: read-out: apparent Kd, n = 1
# GSK3B = system: GSK3B; parameters: species or system human, MV4-11 + K-562 + COLO205 + SK-N-BE2 + OVCAR-8; details: read-out: apparent Kd; compound concentrations:100 nM and 1000 nM (sheet 'Samples'); n = 1
# PKN1 = system: PKN1; parameters: species or system human, MV4-11 + K-562 + COLO205 + SK-N-BE2 + OVCAR-8; details: read-out: apparent Kd; compound concentrations:100 nM and 1000 nM (sheet 'Samples'); n = 1
# PKN3 = system: PKN3; parameters: species or system human, MV4-11 + K-562 + COLO205 + SK-N-BE2 + OVCAR-8; details: read-out: apparent Kd; compound concentrations:100 nM and 1000 nM (sheet 'Samples'); n = 1
# SIK2 = system: SIK2; parameters: species or system human, MV4-11 + K-562 + COLO205 + SK-N-BE2 + OVCAR-8; details: read-out: apparent Kd; compound concentrations:100 nM and 1000 nM (sheet 'Samples'); n = 1
# FLT3 = system: FLT3; parameters: species or system human, MV4-11 + K-562 + COLO205 + SK-N-BE2 + OVCAR-8; details: read-out: apparent Kd; compound concentrations: 100 nM and 1000 nM (sheet 'Samples'), CATDS: 2.3969492803236899E-2; n = 1
# MELK = system: MELK; parameters: species or system human, MV4-11 + K-562 + COLO205 + SK-N-BE2 + OVCAR-8; details: read-out: apparent Kd; compound concentrations: 100 nM and 1000 nM (sheet 'Samples'), CATDS: 1.7288492944947598E-2; n = 1
# RET = system: RET; parameters: species or system human, MV4-11 + K-562 + COLO205 + SK-N-BE2 + OVCAR-8; details: read-out: apparent Kd; compound concentrations: 100 nM and 1000 nM (sheet 'Samples'), CATDS: 1.8914319657445101E-2; n = 1
# [1] = compound concentrations:100 nM and 1000 nM (sheet 'Samples')
# Sequence of Q6ZSR9 (Q6ZSR9 whole entry, looked up): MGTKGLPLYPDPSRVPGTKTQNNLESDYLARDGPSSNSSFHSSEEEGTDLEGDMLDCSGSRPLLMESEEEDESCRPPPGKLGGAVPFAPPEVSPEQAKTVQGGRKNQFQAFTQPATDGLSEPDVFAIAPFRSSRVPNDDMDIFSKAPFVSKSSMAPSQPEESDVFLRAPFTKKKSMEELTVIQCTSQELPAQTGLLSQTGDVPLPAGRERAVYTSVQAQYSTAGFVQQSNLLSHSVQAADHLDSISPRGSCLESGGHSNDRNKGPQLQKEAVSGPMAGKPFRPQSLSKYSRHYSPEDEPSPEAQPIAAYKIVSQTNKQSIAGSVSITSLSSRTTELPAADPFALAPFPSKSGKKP
smiles,measurement,setting,value
O=C1N=C(N[C@@H](CO)Cc2ccccc2)S/C1=C\c1ccc2ncccc2c1 [RO4509200-000],potency estimated from few doses,"AAK1; compound concentrations: 100 nM and 1000 nM (sheet 'Samples'), CATDS: 0.15010438596183701",551 nM
same,potency estimated from few doses,"BMP2K; compound concentrations: 100 nM and 1000 nM (sheet 'Samples'), CATDS: 0.102719601142922",1460 nM
same,potency estimated from few doses,"CLK1; compound concentrations: 100 nM and 1000 nM (sheet 'Samples'), CATDS: 0.20013343303713499",329 nM
same,potency estimated from few doses,"CLK4; compound concentrations: 100 nM and 1000 nM (sheet 'Samples'), CATDS: 0.162916549975684",470 nM
same,potency estimated from few doses,"Q6ZSR9; compound concentrations: 100 nM and 1000 nM (sheet 'Samples'), CATDS: 0.142532878113064",613 nM
NS(=O)(=O)c1ccc(N/N=C2\C(=O)Nc3ccc(-c4cnco4)cc32)cc1 [GW276655_KCGS],potency estimated from few doses,AAK1; [1],1180 nM
same,potency estimated from few doses,BMP2K; [1],518 nM
same,potency estimated from few doses,Q6ZSR9; [1],782 nM
CC(C)(CO)CNC(=O)c1ccc2c(c1)/C(=N/Nc1ccc(S(N)(=O)=O)cc1)C(=O)N2 [GW301784X],potency estimated from few doses,AAK1; [1],1820 nM
same,potency estimated from few doses,BMP2K; [1],1840 nM
same,potency estimated from few doses,CLK1; [1],878 nM
same,potency estimated from few doses,CLK4; [1],612 nM
same,potency estimated from few doses,CSNK2A1;CSNK2A3; [1],120 nM
same,potency estimated from few doses,CSNK2A2; [1],64.3 nM
same,potency estimated from few doses,Q6ZSR9; [1],1600 nM
CN(C)C(=O)/C(C#N)=C/c1ccc(-c2nc3cnc4[nH]ccc4c3n2C2CCCCC2)o1 [FM-381],potency estimated from few doses,AAK1; [1],1820 nM
same,potency estimated from few doses,BMP2K; [1],1050 nM
same,potency estimated from few doses,NUAK1,566 nM
same,potency estimated from few doses,Q6ZSR9; [1],1760 nM
Cl.Nc1nc(-c2ccc3c(c2)C(=Cc2cc(Br)c(O)c(Br)c2)C(=O)N3)cs1 [GW407323A],potency estimated from few doses,"AAK1; compound concentrations: 100 nM and 1000 nM (sheet 'Samples'), CATDS: 6.1735676660854701E-2",169 nM
same,potency estimated from few doses,"BMP2K; compound concentrations: 100 nM and 1000 nM (sheet 'Samples'), CATDS: 9.5342393431140995E-2",73.6 nM
same,potency estimated from few doses,"CLK1; compound concentrations: 100 nM and 1000 nM (sheet 'Samples'), CATDS: 4.62979117088285E-2",333 nM
same,potency estimated from few doses,"CLK4; compound concentrations: 100 nM and 1000 nM (sheet 'Samples'), CATDS: 8.6707828980110799E-2",87 nM
same,potency estimated from few doses,"CSNK2A1;CSNK2A3; compound concentrations: 100 nM and 1000 nM (sheet 'Samples'), CATDS: 5.7367661207528599E-2",199 nM
same,potency estimated from few doses,"CSNK2A2; compound concentrations: 100 nM and 1000 nM (sheet 'Samples'), CATDS: 4.5506088174881797E-2",349 nM
same,potency estimated from few doses,"Q6ZSR9; compound concentrations: 100 nM and 1000 nM (sheet 'Samples'), CATDS: 5.6700337610390401E-2",204 nM
Cn1cc(C2=C(c3c(S(C)=O)n(C)c4ccccc34)C(=O)NC2=O)c2ccccc21 (stereo not shown) [RO0317379-000],potency estimated from few doses,"AAK1; compound concentrations: 100 nM and 1000 nM (sheet 'Samples'), CATDS: 0.257155893587458",217 nM
same,potency estimated from few doses,"BMP2K; compound concentrations: 100 nM and 1000 nM (sheet 'Samples'), CATDS: 0.121414398934197",1050 nM
same,potency estimated from few doses,"Q6ZSR9; compound concentrations: 100 nM and 1000 nM (sheet 'Samples'), CATDS: 0.33733581248504402",142 nM
COc1cc2ncn(-c3cc(OCc4ccccc4S(C)(=O)=O)c(C#N)s3)c2cc1OC [GSK319347A],potency estimated from few doses,"AAK1; compound concentrations: 100 nM and 1000 nM (sheet 'Samples'), CATDS: 0.12685242970353799",621 nM
same,potency estimated from few doses,"BMP2K; compound concentrations: 100 nM and 1000 nM (sheet 'Samples'), CATDS: 0.286498522791794",177 nM
same,potency estimated from few doses,FLT4; CATDS: 8.0295198966638101E-2,1720 nM
same,potency estimated from few doses,"GAK; compound concentrations: 100 nM and 1000 nM (sheet 'Samples'), CATDS: 8.54645100662135E-2",1450 nM
same,potency estimated from few doses,"Q6ZSR9; compound concentrations: 100 nM and 1000 nM (sheet 'Samples'), CATDS: 0.124049531101547",647 nM
Cc1occc1-c1nc(N)c(OC[C@@H](N)Cc2c[nH]c3ccccc23)cc1-c1cc2c(C)n[nH]c2cn1 [GSK1660450B],potency estimated from few doses,AAK1; [1],1070 nM
same,potency estimated from few doses,CLK1; [1],339 nM
same,potency estimated from few doses,CLK4; [1],441 nM
same,potency estimated from few doses,GAK; [1],38.2 nM
same,potency estimated from few doses,GSK3A; [1],273 nM
same,potency estimated from few doses,GSK3B,62.6 nM
same,potency estimated from few doses,PKN1,87.6 nM
same,potency estimated from few doses,PKN3,845 nM
same,potency estimated from few doses,Q6ZSR9; [1],1670 nM
same,potency estimated from few doses,SIK2,427 nM
NS(=O)(=O)c1ccc(NC=C2C(=O)Nc3ccc4ncsc4c32)cc1 [GW589933X],potency estimated from few doses,"AAK1; compound concentrations: 100 nM and 1000 nM (sheet 'Samples'), CATDS: 2.8569630231133399E-2",376 nM
same,potency estimated from few doses,"BMP2K; compound concentrations: 100 nM and 1000 nM (sheet 'Samples'), CATDS: 4.4159404649836601E-2",151 nM
same,potency estimated from few doses,"CLK1; compound concentrations: 100 nM and 1000 nM (sheet 'Samples'), CATDS: 1.74105303489548E-2",1590 nM
same,potency estimated from few doses,"CLK4; compound concentrations: 100 nM and 1000 nM (sheet 'Samples'), CATDS: 2.0435296344387299E-2",913 nM
same,potency estimated from few doses,"CSNK2A1;CSNK2A3; compound concentrations: 100 nM and 1000 nM (sheet 'Samples'), CATDS: 2.5198594058055201E-2",510 nM
same,potency estimated from few doses,"CSNK2A2; compound concentrations: 100 nM and 1000 nM (sheet 'Samples'), CATDS: 3.3899738232558103E-2",257 nM
same,potency estimated from few doses,FLT3,581 nM
same,potency estimated from few doses,FLT4; CATDS: 2.0623462365067999E-2,888 nM
same,potency estimated from few doses,"GSK3A; compound concentrations: 100 nM and 1000 nM (sheet 'Samples'), CATDS: 1.8552119857048799E-2",1250 nM
same,potency estimated from few doses,MELK,1630 nM
same,potency estimated from few doses,"Q6ZSR9; compound concentrations: 100 nM and 1000 nM (sheet 'Samples'), CATDS: 4.56646208861472E-2",141 nM
same,potency estimated from few doses,RET,1170 nM
NS(=O)(=O)c1ccc(N/N=C2\C(=O)Nc3ccc4ncccc4c32)cc1 [GW305178X],potency estimated from few doses,"AAK1; compound concentrations: 100 nM and 1000 nM (sheet 'Samples'), CATDS: 4.5052292202984998E-2",1340 nM
same,potency estimated from few doses,"BMP2K; compound concentrations: 100 nM and 1000 nM (sheet 'Samples'), CATDS: 4.3500032535549099E-2",1510 nM
same,potency estimated from few doses,"CSNK2A1;CSNK2A3; compound concentrations: 100 nM and 1000 nM (sheet 'Samples'), CATDS: 3.8490357435000497E-2",2360 nM
same,potency estimated from few doses,"CSNK2A2; compound concentrations: 100 nM and 1000 nM (sheet 'Samples'), CATDS: 4.2211322900730999E-2",1670 nM
same,potency estimated from few doses,"Q6ZSR9; compound concentrations: 100 nM and 1000 nM (sheet 'Samples'), CATDS: 4.4355829104281E-2",1410 nM
